According to the supplement of paper PMC11732987, “Enantioselective OTUD7B fragment discovery through chemoproteomics screening and high-throughput optimisation” (Communications Chemistry, 2025):
A number with no mark means an inactive call.

Columns and labels:
Test in all cases: log2 ratio of Biotin-Ahx-Ub-VS probe labelling (fragment/DMSO); higher = less target engagement (more negative = stronger competition), active = hit call of the paper (q ≤ 0.05, log2 ratio ≤ -1)
Conditions in all cases: compound concentration: 200 uM; treatment time: 3 h
ALG13 = molecular target: T1, ALG13 (UniProt Q9NP73)
T1 sequence (whole entry): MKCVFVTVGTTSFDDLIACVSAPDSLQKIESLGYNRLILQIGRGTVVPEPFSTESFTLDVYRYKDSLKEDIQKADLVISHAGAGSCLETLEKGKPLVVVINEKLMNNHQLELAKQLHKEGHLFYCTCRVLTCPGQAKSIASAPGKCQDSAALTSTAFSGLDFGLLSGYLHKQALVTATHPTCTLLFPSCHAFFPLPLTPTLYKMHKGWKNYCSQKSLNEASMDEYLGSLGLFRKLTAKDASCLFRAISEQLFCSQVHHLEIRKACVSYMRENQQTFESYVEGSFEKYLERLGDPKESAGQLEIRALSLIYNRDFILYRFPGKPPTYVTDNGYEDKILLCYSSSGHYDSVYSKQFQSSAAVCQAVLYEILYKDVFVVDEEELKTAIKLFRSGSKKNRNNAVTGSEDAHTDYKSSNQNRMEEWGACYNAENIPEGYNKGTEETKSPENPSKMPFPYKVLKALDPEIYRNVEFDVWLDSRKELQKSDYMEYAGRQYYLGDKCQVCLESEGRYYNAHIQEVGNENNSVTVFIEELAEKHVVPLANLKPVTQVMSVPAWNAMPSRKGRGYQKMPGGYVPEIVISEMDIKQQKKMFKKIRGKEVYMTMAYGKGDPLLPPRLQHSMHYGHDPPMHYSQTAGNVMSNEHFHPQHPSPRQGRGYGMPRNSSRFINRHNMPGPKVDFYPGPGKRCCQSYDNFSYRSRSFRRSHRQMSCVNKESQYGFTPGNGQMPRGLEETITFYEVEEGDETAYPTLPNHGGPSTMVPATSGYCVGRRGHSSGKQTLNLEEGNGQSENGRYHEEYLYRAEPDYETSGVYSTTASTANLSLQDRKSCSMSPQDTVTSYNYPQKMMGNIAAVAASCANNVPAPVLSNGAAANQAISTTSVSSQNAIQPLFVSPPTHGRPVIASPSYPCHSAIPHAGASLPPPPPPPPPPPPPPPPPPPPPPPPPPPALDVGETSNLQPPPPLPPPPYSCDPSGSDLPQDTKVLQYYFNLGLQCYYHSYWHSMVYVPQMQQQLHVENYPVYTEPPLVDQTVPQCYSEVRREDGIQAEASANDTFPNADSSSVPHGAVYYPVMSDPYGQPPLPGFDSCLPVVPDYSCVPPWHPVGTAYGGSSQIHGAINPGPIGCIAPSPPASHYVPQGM
Summary of the method: (§1)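 Triplicate samples of HEK293T lysate, 495 µg each, received fragment at 200 µM or vehicle for 3 h, followed by Biotin-Ahx-Ub-VS (0.5 µM final) for 1 h. After NeutrAvidin enrichment of labelled DUBs and LysC/trypsin digestion, peptides were run by diaPASEF LC-MS/MS. The values are average log2 fragment/vehicle ratios from global-median-normalised Spectronaut label-free quantities, tested by unpaired t-test on proteins having ≥2 unique peptides.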

ATXN3 = ATXN3 (UniProt P54252)
Summary of the method: as §1

BAP1 = molecular target: T2, BAP1 (UniProt Q92560)
T2 sequence (whole entry): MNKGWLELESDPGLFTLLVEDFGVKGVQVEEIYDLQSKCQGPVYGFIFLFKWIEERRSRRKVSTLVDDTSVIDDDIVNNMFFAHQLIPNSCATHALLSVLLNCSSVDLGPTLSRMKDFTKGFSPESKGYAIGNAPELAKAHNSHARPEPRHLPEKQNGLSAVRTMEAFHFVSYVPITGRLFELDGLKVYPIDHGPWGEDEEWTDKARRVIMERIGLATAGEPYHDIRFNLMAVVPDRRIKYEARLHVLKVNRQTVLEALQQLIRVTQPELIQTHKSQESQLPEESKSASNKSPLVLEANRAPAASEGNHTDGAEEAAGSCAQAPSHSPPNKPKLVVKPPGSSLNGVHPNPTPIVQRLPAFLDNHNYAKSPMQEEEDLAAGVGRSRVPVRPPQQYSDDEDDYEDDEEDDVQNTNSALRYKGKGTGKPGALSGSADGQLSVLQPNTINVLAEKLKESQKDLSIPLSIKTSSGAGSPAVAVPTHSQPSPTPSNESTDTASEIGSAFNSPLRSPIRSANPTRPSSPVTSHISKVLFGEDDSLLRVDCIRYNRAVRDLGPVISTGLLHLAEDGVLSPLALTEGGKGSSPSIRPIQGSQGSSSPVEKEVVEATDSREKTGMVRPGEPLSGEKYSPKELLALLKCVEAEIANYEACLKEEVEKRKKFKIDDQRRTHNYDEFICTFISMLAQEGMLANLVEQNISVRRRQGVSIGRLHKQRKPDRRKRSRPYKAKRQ
Summary of the method: as §1

EIF3F = EIF3F (UniProt O00303)
Summary of the method: as §1

EIF3H = EIF3H (UniProt O15372)
Summary of the method: as §1

FAM105A = molecular target: T3, FAM105A (UniProt Q9NUU6)
T3 sequence (whole entry): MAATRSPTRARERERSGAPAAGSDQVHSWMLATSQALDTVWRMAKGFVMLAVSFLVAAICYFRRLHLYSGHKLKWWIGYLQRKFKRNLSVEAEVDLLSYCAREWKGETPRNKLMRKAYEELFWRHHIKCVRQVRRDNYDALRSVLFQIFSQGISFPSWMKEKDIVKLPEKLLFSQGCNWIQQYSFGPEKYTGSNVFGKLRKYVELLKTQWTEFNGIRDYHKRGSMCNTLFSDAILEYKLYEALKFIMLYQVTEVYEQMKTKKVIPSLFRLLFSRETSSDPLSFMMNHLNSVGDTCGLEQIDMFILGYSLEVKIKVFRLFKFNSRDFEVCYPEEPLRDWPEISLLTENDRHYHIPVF
Summary of the method: as §1

OTUB1 = OTUB1 (UniProt Q96FW1)
Summary of the method: as §1

OTUD4 = molecular target: T4, OTUD4 (UniProt Q01804)
T4 sequence (whole entry): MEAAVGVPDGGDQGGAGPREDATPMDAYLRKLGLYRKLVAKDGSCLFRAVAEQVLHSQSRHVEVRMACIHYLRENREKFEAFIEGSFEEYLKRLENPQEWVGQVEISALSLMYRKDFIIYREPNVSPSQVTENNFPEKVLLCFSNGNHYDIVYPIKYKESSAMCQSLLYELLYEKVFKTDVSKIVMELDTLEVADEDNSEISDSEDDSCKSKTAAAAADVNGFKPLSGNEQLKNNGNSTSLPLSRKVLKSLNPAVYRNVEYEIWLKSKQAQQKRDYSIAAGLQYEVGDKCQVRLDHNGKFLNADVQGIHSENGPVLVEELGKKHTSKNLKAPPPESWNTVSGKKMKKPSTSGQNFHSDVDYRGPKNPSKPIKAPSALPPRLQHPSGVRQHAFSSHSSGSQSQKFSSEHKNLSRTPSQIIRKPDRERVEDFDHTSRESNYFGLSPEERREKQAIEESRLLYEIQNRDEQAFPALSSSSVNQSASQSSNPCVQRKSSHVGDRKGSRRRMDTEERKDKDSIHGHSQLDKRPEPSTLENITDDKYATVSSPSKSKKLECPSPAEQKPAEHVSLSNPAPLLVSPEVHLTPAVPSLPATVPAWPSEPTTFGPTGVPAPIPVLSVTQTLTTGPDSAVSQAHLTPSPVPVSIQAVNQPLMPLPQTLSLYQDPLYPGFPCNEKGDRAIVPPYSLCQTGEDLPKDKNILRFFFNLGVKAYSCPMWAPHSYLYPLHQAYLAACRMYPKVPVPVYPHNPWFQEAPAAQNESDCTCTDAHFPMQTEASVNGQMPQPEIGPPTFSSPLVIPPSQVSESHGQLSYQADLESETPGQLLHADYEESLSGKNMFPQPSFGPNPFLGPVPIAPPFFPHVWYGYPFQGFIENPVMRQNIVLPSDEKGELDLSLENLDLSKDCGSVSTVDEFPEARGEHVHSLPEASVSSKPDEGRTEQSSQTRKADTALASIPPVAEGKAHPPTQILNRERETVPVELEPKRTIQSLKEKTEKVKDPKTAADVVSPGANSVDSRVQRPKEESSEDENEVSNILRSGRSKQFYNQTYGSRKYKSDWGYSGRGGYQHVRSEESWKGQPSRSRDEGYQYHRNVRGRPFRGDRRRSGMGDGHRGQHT
Summary of the method: as §1

OTUD5 = molecular target: T5, OTUD5 (UniProt Q96G74)
T5 sequence (whole entry): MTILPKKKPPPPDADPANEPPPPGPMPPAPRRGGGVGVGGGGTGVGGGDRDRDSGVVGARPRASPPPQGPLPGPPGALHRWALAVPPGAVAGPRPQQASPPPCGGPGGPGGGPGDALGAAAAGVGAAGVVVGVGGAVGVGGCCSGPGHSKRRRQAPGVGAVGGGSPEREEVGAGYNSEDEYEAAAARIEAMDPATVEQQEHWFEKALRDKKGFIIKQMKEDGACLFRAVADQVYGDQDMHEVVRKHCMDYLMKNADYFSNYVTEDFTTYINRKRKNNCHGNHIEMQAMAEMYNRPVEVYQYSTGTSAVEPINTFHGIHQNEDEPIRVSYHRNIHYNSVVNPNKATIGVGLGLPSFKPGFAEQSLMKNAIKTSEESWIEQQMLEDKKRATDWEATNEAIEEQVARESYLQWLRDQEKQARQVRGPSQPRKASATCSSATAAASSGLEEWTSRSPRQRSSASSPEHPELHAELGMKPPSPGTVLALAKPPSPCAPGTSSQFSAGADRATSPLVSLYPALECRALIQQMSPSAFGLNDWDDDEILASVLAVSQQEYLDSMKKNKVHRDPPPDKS
Summary of the method: as §1

Chain of ATXN3 (P54252 whole entry): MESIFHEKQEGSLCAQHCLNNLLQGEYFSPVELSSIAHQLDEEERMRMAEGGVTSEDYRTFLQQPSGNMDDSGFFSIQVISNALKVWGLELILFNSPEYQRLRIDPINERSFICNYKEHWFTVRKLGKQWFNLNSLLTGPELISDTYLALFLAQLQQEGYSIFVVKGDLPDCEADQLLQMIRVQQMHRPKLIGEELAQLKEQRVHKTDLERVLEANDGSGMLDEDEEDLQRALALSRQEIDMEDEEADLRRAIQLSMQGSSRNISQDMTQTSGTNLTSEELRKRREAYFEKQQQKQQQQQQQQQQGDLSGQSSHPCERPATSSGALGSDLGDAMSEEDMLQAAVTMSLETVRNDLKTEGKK
Chain of EIF3H (O15372 whole entry): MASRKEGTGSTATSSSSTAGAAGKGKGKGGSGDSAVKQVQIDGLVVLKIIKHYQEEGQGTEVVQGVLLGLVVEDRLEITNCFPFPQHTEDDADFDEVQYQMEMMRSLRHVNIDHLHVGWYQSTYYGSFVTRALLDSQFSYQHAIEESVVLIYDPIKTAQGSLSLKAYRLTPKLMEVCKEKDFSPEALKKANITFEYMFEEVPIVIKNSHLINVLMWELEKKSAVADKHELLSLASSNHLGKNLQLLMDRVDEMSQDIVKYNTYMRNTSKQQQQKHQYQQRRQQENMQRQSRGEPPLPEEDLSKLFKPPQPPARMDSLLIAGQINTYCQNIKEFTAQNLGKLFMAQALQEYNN
Chain of EIF3F (O00303 whole entry): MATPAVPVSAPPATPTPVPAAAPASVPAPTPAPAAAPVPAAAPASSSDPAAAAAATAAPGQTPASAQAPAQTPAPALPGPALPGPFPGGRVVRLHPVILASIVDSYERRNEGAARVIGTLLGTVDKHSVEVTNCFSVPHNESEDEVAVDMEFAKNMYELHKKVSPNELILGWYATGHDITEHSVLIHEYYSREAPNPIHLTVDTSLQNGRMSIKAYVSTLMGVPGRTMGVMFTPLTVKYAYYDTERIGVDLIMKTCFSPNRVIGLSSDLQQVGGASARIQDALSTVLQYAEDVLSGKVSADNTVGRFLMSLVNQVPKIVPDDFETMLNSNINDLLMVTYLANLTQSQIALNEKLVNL
Chain of OTUB1 (Q96FW1 whole entry): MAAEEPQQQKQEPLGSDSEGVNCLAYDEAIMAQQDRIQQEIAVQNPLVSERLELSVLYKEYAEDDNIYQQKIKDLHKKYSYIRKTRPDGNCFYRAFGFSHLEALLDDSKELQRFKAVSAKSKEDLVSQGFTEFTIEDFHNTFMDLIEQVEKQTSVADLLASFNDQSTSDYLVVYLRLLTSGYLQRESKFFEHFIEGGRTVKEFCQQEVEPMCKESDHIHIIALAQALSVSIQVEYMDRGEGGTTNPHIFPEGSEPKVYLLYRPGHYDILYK

`CC1(NC(=O)CCl)CCS(=O)(=O)C1` (centres undefined) was tested, and the “log2 ratio of Biotin-Ahx-Ub-VS probe labelling” value (“log2 ratio” for short) (ALG13) was -0.0745, the “log2 ratio” value (ATXN3) was -0.753 and the “log2 ratio” value (BAP1) was -1.37 (active). For the same compound, the “log2 ratio” value (EIF3F) was -0.345, the “log2 ratio” value (EIF3H) was 0.186 and the “log2 ratio” value (FAM105A) was 0.0573. The “log2 ratio” value (OTUB1) was -0.246, the “log2 ratio” value (OTUD4) was -0.934 and the “log2 ratio” value (OTUD5) was -0.673.
In the case of `Cl.O=C(CCl)N1CCC(n2nc3ccccc3n2)CC1`, the “log2 ratio” value (ALG13) is reported as -0.254, the “log2 ratio” value (ATXN3) is reported as -1.1 (active) and the “log2 ratio” value (BAP1) is reported as -2.08 (active). For the same compound, the “log2 ratio” value (EIF3F) was -0.315, the “log2 ratio” value (EIF3H) was -0.151 and the “log2 ratio” value (FAM105A) was 0.315. For the same compound, the “log2 ratio” value (OTUB1) was -0.67, the “log2 ratio” value (OTUD4) was -0.134 and the “log2 ratio” value (OTUD5) was -0.494.
For `Cl.O=C(CCl)N1CCN(Cc2ccccc2)CC1`, the “log2 ratio” value (ALG13) was 0.239, the “log2 ratio” value (ATXN3) was -0.805 and the “log2 ratio” value (BAP1) was -0.734. For the same compound, the “log2 ratio” value (EIF3F) was -0.615, the “log2 ratio” value (EIF3H) was 0.134 and the “log2 ratio” value (FAM105A) was -0.0745. For the same compound, the “log2 ratio” value (OTUB1) was -0.185, the “log2 ratio” value (OTUD4) was -0.316 and the “log2 ratio” value (OTUD5) was -0.551.
With `Cc1ccccc1C1(CNC(=O)CCl)CCOCC1` the “log2 ratio” value (ALG13) was 0.22, the “log2 ratio” value (ATXN3) was -0.273 and the “log2 ratio” value (BAP1) was -1.23 (active). For the same compound, the “log2 ratio” value (EIF3F) was 0.0678, the “log2 ratio” value (EIF3H) was 0.00175 and the “log2 ratio” value (FAM105A) was 0.0441. The “log2 ratio” value (OTUB1) was -0.0623, the “log2 ratio” value (OTUD4) was -0.322 and the “log2 ratio” value (OTUD5) was -0.157.
`Cl.Cn1cnc2cc(CNC(=O)CCl)ccc21` was tested, and the “log2 ratio” value (ALG13) was 0.056, the “log2 ratio” value (ATXN3) was -0.239 and the “log2 ratio” value (BAP1) was -2.15 (active). The “log2 ratio” value (EIF3F) was -0.304, the “log2 ratio” value (EIF3H) was 0.311 and the “log2 ratio” value (FAM105A) was -0.318. For the same compound, the “log2 ratio” value (OTUB1) was 0.0608, the “log2 ratio” value (OTUD4) was -0.0323 and the “log2 ratio” value (OTUD5) was -0.121.
`O=C(CCl)N1CCC(C(=O)N2CCCC2)CC1` was tested, and the “log2 ratio” value (ALG13) was 0.141, the “log2 ratio” value (ATXN3) was -0.319 and the “log2 ratio” value (BAP1) was -0.206. The “log2 ratio” value (EIF3F) was -0.123, the “log2 ratio” value (EIF3H) was -0.0247 and the “log2 ratio” value (FAM105A) was -0.324. The “log2 ratio” value (OTUB1) was -0.0283, the “log2 ratio” value (OTUD4) was 0.178 and the “log2 ratio” value (OTUD5) was -0.137.
